# Reference: the supplement of paper PMC11628255, “Interference of metal ions on the bioluminescent signal of firefly, Renilla, and NanoLuc luciferases in high-throughput screening assays” (Frontiers in Chemistry, 2024)
# ± gives the standard deviation of the averaged measurements.
# Test system: NanoLuc luciferase (NLuc)
# Assay: residual bioluminescent signal relative to negative control without GSH; higher = less interference (more residual luciferase signal)
# Conditions: screening conditions buffer
# Description: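 Selected metal salts at 3-4 concentrations tested on purified FLuc, NLuc or RLuc in screening buffer with 0, 0.2 or 2 mM glutathione added; 10 min enzyme pre-incubation at RT, luminescence 10 min after substrate. Signal normalised to negative control without GSH (% N_VALUE); triplicate wells.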
# [1] = metal salt concentration 1 mM, glutathione 0 mM
# [2] = metal salt concentration 1 mM, glutathione 0.2 mM
# [3] = metal salt concentration 1 mM, glutathione 2 mM
Structure (SMILES),"residual bioluminescent signal (metal salt concentration 0.01 mM, glutathione 0 mM) [%]","residual bioluminescent signal (metal salt concentration 0.01 mM, glutathione 0.2 mM) [%]","residual bioluminescent signal (metal salt concentration 0.01 mM, glutathione 2 mM) [%]","residual bioluminescent signal (metal salt concentration 0.816 mM, glutathione 0 mM) [%]","residual bioluminescent signal (metal salt concentration 0.816 mM, glutathione 0.2 mM) [%]","residual bioluminescent signal (metal salt concentration 0.816 mM, glutathione 2 mM) [%]",residual bioluminescent signal [1] [%],residual bioluminescent signal [2] [%],residual bioluminescent signal [3] [%],"residual bioluminescent signal (metal salt concentration 2.5 mM, glutathione 0 mM) [%]","residual bioluminescent signal (metal salt concentration 2.5 mM, glutathione 0.2 mM) [%]","residual bioluminescent signal (metal salt concentration 2.5 mM, glutathione 2 mM) [%]","residual bioluminescent signal (metal salt concentration 0.05 mM, glutathione 0 mM) [%]","residual bioluminescent signal (metal salt concentration 0.05 mM, glutathione 0.2 mM) [%]","residual bioluminescent signal (metal salt concentration 0.05 mM, glutathione 2 mM) [%]","residual bioluminescent signal (metal salt concentration 0.88 mM, glutathione 0 mM) [%]","residual bioluminescent signal (metal salt concentration 0.88 mM, glutathione 0.2 mM) [%]","residual bioluminescent signal (metal salt concentration 0.88 mM, glutathione 2 mM) [%]","residual bioluminescent signal (metal salt concentration 5 mM, glutathione 0 mM) [%]","residual bioluminescent signal (metal salt concentration 5 mM, glutathione 0.2 mM) [%]","residual bioluminescent signal (metal salt concentration 5 mM, glutathione 2 mM) [%]"
[Cl][Fe]([Cl])[Cl] [iron(III) chloride],95.59 ± 0.8,101 ± 6.7,82.7 ± 2.5,60.2 ± 3.4,69.1 ± 0.65,28.9 ± 1.5,54.3 ± 4.4,55.5 ± 7.2,44.4 ± 35,4.41 ± 1.8,7.61 ± 0.73,1.69 ± 0.99,–,–,–,–,–,–,–,–,–
[Cl][Fe][Cl] [iron(II) chloride],–,–,–,–,–,–,38.2 ± 3.3,47.6 ± 1.5,30.5 ± 2.4,–,–,–,94.3 ± 1.3,100 ± 3.5,82.2 ± 1.7,47.8 ± 5.5,49.4 ± 1.8,34.8 ± 2.7,1.69 ± 0.79,2.48 ± 0.68,7.22 ± 0.76
